# IMPase inh: IMPase inhibition in cells; P97697; inhibition (IP1 accumulation), % at 46.1 µM; CHO-M1 cells, IP1 accumulation, HTRF TR-FRET ratio; 120,000 tested, under 10 active; active means well fitted curve in the direction sought with a large enough effect in the signal ratio, not every such curve was filed as active; inconclusive means small, poorly fitted or top-dose-only effect, or a change in a side signal; inactive means no such curve, though single readings can be large or run the other way; the % refers to the signal ratio;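 further: cells stimulated with carbachol in lithium chloride buffer; plate controls were DMSO basal wells for no effect and reference inhibitor wells for full effect; higher means more IMPase inhibition seen as more IP1 and lower FRET ratio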
# Target sequence (P97697 whole entry, looked up): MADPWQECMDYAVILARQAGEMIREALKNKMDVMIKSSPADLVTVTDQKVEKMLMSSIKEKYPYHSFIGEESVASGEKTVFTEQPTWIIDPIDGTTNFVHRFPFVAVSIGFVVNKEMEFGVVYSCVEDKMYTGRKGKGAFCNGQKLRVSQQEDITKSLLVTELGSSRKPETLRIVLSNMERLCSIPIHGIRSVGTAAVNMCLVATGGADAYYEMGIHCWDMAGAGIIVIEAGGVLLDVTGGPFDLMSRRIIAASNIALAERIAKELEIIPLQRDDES
#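 Carbachol-driven Gq signalling in CHO-M1 cells (2000/well) generates IP1. Compounds that block IMPase raise IP1 and so reduce the FRET signal from Eu-anti-IP1 and d2-IP1 after a 10 min room-temperature lysis.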
# IMPase Li cell: IMPase inhibition in cells with lithium potentiation | CHO-M1 cells, IP1 TR-FRET (IP-One), carbachol + lithium | Potency, µM (doses to about 59.4 µM), without a hit: top-dose activity, negative = IMPase inhibition, hits mostly inhibitors | actives 0.35% (n = 210,000); active means well fitted inhibition curve with a large enough effect; inconclusive means small, poorly fitted or top-dose-only effect; inactive means no such curve, though single readings can be large or run the other way;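 further: IP1 builds up when IMPase is blocked and the TR-FRET signal falls; potency means the concentration at half of the fitted maximal effect; plate controls were basal vehicle for no effect and high inhibitor control for full effect; nearly all actives have a fitted effect of over 50% in size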
#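 CHO cells stably expressing M1 receptor (2000/well) were cultured 16–30 h, then exposed to compounds with a small lithium addition for 30 min at 37C. IP1 was measured by TR-FRET competition; AC50 from Hill fits.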
# HPGD inh: HPGD (human) dehydrogenase inhibition; AID 894; purified HPGD, NADH fluorescence kinetic, PGE2 substrate; Potency, µM, for inactives: top-dose activity change, negative = inhibition, hits mostly inhibitors; P15428; actives 4.3% (n = 150,000); further: potency means the concentration at half of the fitted maximal effect
# Target sequence (P15428 whole entry, looked up): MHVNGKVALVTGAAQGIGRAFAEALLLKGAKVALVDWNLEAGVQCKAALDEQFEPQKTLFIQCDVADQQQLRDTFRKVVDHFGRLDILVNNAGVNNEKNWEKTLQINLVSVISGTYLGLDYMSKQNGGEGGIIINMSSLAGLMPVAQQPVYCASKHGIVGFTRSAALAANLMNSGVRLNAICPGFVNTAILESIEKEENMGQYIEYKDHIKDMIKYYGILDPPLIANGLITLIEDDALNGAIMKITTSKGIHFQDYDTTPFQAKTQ
#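 20 nM HPGD preincubated 15 min at room temperature with compound in 50 mM Tris-HCl pH 8, 0.01% Tween 20. Started with 1 mM NAD+ and 30 uM prostaglandin E2; NADH fluorescence (360/450 nm) read 5 times over 30-s intervals, last minus first.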
# PNC inhibitor: blocks assembly of the perinucleolar compartment; PC3M PTB-GFP, PNC prevalence imaging, 16 h; stronger effect = lower value; actives 3.1% (n = 140,000); activity change (PNC), negative = inhibition, % at 10 µM;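 active means readout at or below -70, meaning at least 70% loss of cells showing the perinucleolar compartment, a nuclear body marking cancer cells; inconclusive means readout between -30 and a set limit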;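 further: plate controls were DMSO wells for no effect and camptothecin positive control wells for full effect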
#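 PC3M cells stably expressing PTB-GFP, 750–1000 cells/well, treated 16 h at 37 °C with compound (23 nl of library stock), in duplicate. After paraformaldehyde fixation and Hoechst stain, imaged at 20x; PNC prevalence scored by image analysis.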
# ALDH1A1 inh: inhibitors of human aldehyde dehydrogenase 1A1; actives 7.3% (n = 220,000); Purified ALDH1A1, NADH fluorescence, propionaldehyde substrate; AID 1030; P00352; Potency, µM (highest dose often 75.3 µM), inactives show at the top dose activity, negative = inhibition, hits mostly inhibitors;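 further: potency means the concentration at half of the fitted maximal effect; plate controls were no enzyme wells and a reference inhibitor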
# Starred values were filed as active, the others as inactive; ? = inconclusive; nt = not tested or not shown; ! = not active in a repeat; [ ] = remark or other dose. Rows were chosen to be rich in hits. Some 11% of all compounds tested hit in one or more screens of this group. Unless noted, the call rests on the fitted dose curve; in most records, active means well fitted inhibition curve with a large enough effect (not every such curve was filed as active); inconclusive means small, poorly fitted or top-dose-only effect, or another doubt; inactive means no such curve, though single readings can be large or run the other way. Unless noted, on the % scale 0 is the no-effect control and ±100 the full control effect.
SMILES,IMPase inh,IMPase Li cell,HPGD inh,PNC inhibitor,ALDH1A1 inh
CN1CCN(C(=O)c2ccc(CSc3nc4ccncc4n3Cc3ccc(F)cc3)cc2)CC1,nt,8%,16µM*,30,-2%
CCOC(=O)c1c(-c2ccccc2)csc1NC(=O)CSc1nnnn1C,-2,6%[38.3 µM],32µM*,-20,-13%
COc1ccc(OCC(=O)Nc2ccc(N3CCOCC3)cc2)c([N+](=O)[O-])c1,nt,0%,nt,nt,28µM*
CCCC1=NN(c2ccc([N+](=O)[O-])cc2)C(=O)/C1=C/N(C)C,nt,-3%,-22%,?,?
COC(=O)C1=C(C)N(Cc2ccc(C)cc2)C(=O)/C1=C\c1ccc(O)c(OC)c1,4,-5%[38.3 µM],?,?,?
COCCN=C1NN=C(c2cc(C)n(CC3CCCO3)c2C)CS1 (configuration not stated),nt,10%,nt,nt,?
CCCC(=O)Nc1nc(-c2ccc3c(c2)CCN3S(C)(=O)=O)cs1,4,7%[38.3 µM],-19%,32,?
CC(=O)c1cc(OC(=O)N2CCOCC2)ccc1OC(=O)N1CCOCC1,-15,7%[38.3 µM],-8%,?,-3%
COc1cc(O)c(NC(C)=O)c2nonc12,19,31%[38.3 µM],-4%,-88*,-4%
COc1ccc(NC(=O)C(Cl)=C(Cl)Cl)cn1,nt,4%,nt,nt,?
COc1ccc2cc3cc(C(=O)Nc4cc(OC)c(OC)c(OC)c4)oc3nc2c1,1,-6%[38.3 µM],-27%,-105*,?
COc1ccccc1NC(=O)Nc1ccc2c(c1)nc(C)n2C,nt,-1%,nt,nt,10%
COc1cc(C(=O)Nc2ccc(S(=O)(=O)N(C)c3ccccc3)cc2)cc(OC)c1OC,nt,1%,-16%,?,-4%
Cc1ccc(NS(=O)(=O)c2cc([N+](=O)[O-])ccc2NNC(=S)Nc2cccc(Cl)c2)c(C)c1,-10,-8%,28µM*,-24,0.28µM*
CCN(CC)CCCCNC(=O)c1ccc(Cc2nc3ccccc3[nH]2)cc1,nt,nt,-3%,nt,0%
COc1cccc(CNC(=O)c2ccc(S(=O)(=O)N3CCCC3)cc2)c1,6,23%[38.3 µM],-5%,40,13µM*
CCCCC(=O)Nc1nc(C)c(C(C)=O)s1,8,6%[38.3 µM],-6%,32,5%
S=C1NC2=C(CCC/C2=C\c2ccccc2)C(c2ccccc2)N1 (configuration not stated),nt,2%,22µM*,-2,0.63µM*
NCC1OC(n2cnc3c(=O)[nH]c(N)nc32)C(O)C1O (configuration not stated),nt,16%,-8%,nt,-2%
O=C(O)c1cc(-c2ccco2)[nH]n1,nt,3%,-1%,-89*,-16%
CC(C)(C)NC(=O)C(c1cccnc1)N(C(=O)c1ccc(Cl)nc1)C1CCCC1 (configuration not stated),nt,0%,nt,nt,5.6µM*
Cc1sc2nc(CN(C(=O)c3cccs3)C3CCCC3)[nH]c(=O)c2c1C,?,-7%[38.3 µM],-5%,3,-10%
CC(C)C[C@H](NC(=O)C1OC1C(=O)O)C(=O)NCCCCN=C(N)N (some centres not stated),nt,14%,-6%,nt,-4%
Cc1ccc(-c2nc(N/N=C/c3ccncc3)c3ccccc3n2)cc1,11,5%[38.3 µM],-24%,-83*,?
CC(=O)Nc1cccc2c1C(=O)N(c1ccccc1C)C2=O,nt,5%,nt,nt,-10%
SMILES,IMPase inh,IMPase Li cell,HPGD inh,PNC inhibitor,ALDH1A1 inh
COc1ccc(CCN2C(=O)CC(N3CCN(c4ccccn4)CC3)C2=O)cc1OC (configuration not stated),7,35%[38.3 µM],-12%,12,25µM*
S=C(Nc1cccc(Br)c1)c1ccccc1,nt,3%,13µM*,?,3%
Cc1cc2nc(-c3ccc(SCc4ccccn4)nc3)[nH]c2cc1C,nt,12%,nt,nt,?
CCOc1ccccc1/C=N/NC(=O)c1cccc(S(=O)(=O)N(CC)CC)c1,nt,9%,nt,nt,?
COc1ccc(C(=O)CSc2ccc(-c3ccccc3)nn2)cc1,7,23%,?,?,7.9µM*
CC12CCC(CC1=O)C2(C)C (configuration not stated),nt,13%,-10%,nt,7.1µM*
S=C(NCc1ccco1)Nc1cc(-c2ccccc2)[nH]n1,nt,7%,nt,nt,1.1µM*
CC1CCCN(S(=O)(=O)c2ccc(S(=O)(=O)NC(C)c3cccs3)cc2)C1 (configuration not stated),10,46%[38.3 µM],-20%,?,38µM*

# Screens from PubChem BioAssay.
